# Read-outs that look alike come from different tables or passages of the source.
# Legend:
# [1] = test system: AAK1; settings: n = 1
# [2] = test system: ABL1-nonphosphorylated; settings: concentration: 1 μM, replicates: in singlicate; n = 1
# [3] = test system: ABL1-phosphorylated; settings: concentration: 1 μM, replicates: in singlicate; n = 1
# [4] = test system: ABL2; settings: concentration: 1 μM, replicates: in singlicate; n = 1
# [5] = test system: ACVR1B; settings: concentration: 1 μM, replicates: in singlicate; n = 1
# [6] = test system: ACVR1; settings: concentration: 1 μM, replicates: in singlicate; n = 1
# [7] = test system: ACVR2A; settings: concentration: 1 μM, replicates: in singlicate; n = 1
# [8] = test system: ACVR2B; settings: concentration: 1 μM, replicates: in singlicate; n = 1
# [9] = test system: ACVRL1; settings: concentration: 1 μM, replicates: in singlicate; n = 1
# [10] = test system: T1, ADCK3; settings: concentration: 1 μM, replicates: in singlicate; n = 1
# T1 construct: gene CABC1
# [11] = test system: ADCK4; settings: concentration: 1 μM, replicates: in singlicate; n = 1
# [12] = test system: AKT1; settings: concentration: 1 μM, replicates: in singlicate; n = 1
# [13] = test system: AKT2; settings: concentration: 1 μM, replicates: in singlicate; n = 1
# [14] = test system: AKT3; settings: concentration: 1 μM, replicates: in singlicate; n = 1
# [15] = test system: ALK; settings: concentration: 1 μM, replicates: in singlicate; n = 1
# [16] = test system: T2, AMPK-alpha1; settings: concentration: 1 μM, replicates: in singlicate; n = 1
# T2 construct: gene PRKAA1
# [17] = test system: T3, AMPK-alpha2; settings: concentration: 1 μM, replicates: in singlicate; n = 1
# T3 construct: gene PRKAA2
# [18] = test system: ANKK1; settings: concentration: 1 μM, replicates: in singlicate; n = 1
# [19] = test system: T4, ARK5; settings: concentration: 1 μM, replicates: in singlicate; n = 1
# T4 construct: gene NUAK1
# [20] = test system: T5, ASK1; settings: concentration: 1 μM, replicates: in singlicate; n = 1
# T5 construct: gene MAP3K5
# [21] = concentration: 1 μM, replicates: in singlicate
# 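Note: KINOMEscan kinase panel screen.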
smiles,measurement,setting,value
Nc1ncnc2c1nc(-c1ccccc1)n2-c1ccccc1 [SKF-97293],%Inh,[1]; [21],0%
same,%Inh,[2],8%
same,%Inh,[3],0%
same,%Inh,[4],2%
same,%Inh,[5],7%
same,%Inh,[6],0%
same,%Inh,[7],4%
same,%Inh,[8],0%
same,%Inh,[9],14%
same,%Inh,[10],11%
same,%Inh,[11],0%
same,%Inh,[12],2%
same,%Inh,[13],3%
same,%Inh,[14],16%
same,%Inh,[15],52%
same,%Inh,[16],23%
same,%Inh,[17],31%
same,%Inh,[18],29%
same,%Inh,[19],0%
same,%Inh,[20],0%
O=C(Nc1cccc(Oc2ccc3nc(NC(=O)C4CC4)cn3n2)c1)c1ccccc1C(F)(F)F,%Inh,[1]; [21],45%
same,%Inh,[2],100%
same,%Inh,[3],90%
same,%Inh,[4],79%
same,%Inh,[5],0%
same,%Inh,[6],0%
same,%Inh,[7],16%
same,%Inh,[8],34%
same,%Inh,[9],0%
same,%Inh,[10],3%
same,%Inh,[11],12%
same,%Inh,[12],0%
same,%Inh,[13],0%
same,%Inh,[14],0%
same,%Inh,[15],22%
same,%Inh,[16],0%
same,%Inh,[17],3%
same,%Inh,[18],1%
same,%Inh,[19],0%
same,%Inh,[20],0%
COCCOCCOc1cc2ncc3c4ccc(C#N)cc4[nH]c3c2cc1OC,%Inh,[1]; [21],92.1%
same,%Inh,[2],70%
same,%Inh,[3],53%
same,%Inh,[4],2%
same,%Inh,[5],0%
same,%Inh,[6],0%
same,%Inh,[7],6%
same,%Inh,[8],0%
same,%Inh,[9],0%
same,%Inh,[10],29%
same,%Inh,[11],0%
same,%Inh,[12],5%
same,%Inh,[13],0%
same,%Inh,[14],0%
same,%Inh,[15],0%
same,%Inh,[16],30%
same,%Inh,[17],1%
same,%Inh,[18],63%
same,%Inh,[19],12%
same,%Inh,[20],6%
O=C(Nc1cccc(-c2nn3ncccc3c2-c2ccnc(Nc3ccccc3)n2)c1)c1c(F)cccc1F [GSK198271],%Inh,[1]; [21],17%
same,%Inh,[2],60%
same,%Inh,[3],6%
same,%Inh,[4],42%
same,%Inh,[5],0%
same,%Inh,[6],21%
same,%Inh,[7],0%
same,%Inh,[8],25%
same,%Inh,[9],0%
same,%Inh,[10],3%
same,%Inh,[11],31%
same,%Inh,[12],0%
same,%Inh,[13],16%
same,%Inh,[14],0%
same,%Inh,[15],38%
same,%Inh,[16],12%
same,%Inh,[17],15%
same,%Inh,[18],69%
same,%Inh,[19],38%
same,%Inh,[20],0%
Cn1cc(-c2[nH]c3cc(NC(=O)[C@H](N)C4CCCCC4)cc4c3c2C=NNC4=O)cn1,%Inh,[1]; [21],99.5%
same,%Inh,[2],95.7%
same,%Inh,[3],97.5%
same,%Inh,[4],30%
same,%Inh,[5],3%
same,%Inh,[6],58%
same,%Inh,[7],81%
same,%Inh,[8],44%
same,%Inh,[9],0%
same,%Inh,[10],0%
same,%Inh,[11],0%
same,%Inh,[12],60%
same,%Inh,[13],45%
same,%Inh,[14],36%
same,%Inh,[15],91.3%
same,%Inh,[16],94.1%
same,%Inh,[17],81%
same,%Inh,[18],95.7%
same,%Inh,[19],92.2%
same,%Inh,[20],0%
CN1CCN(CCCNc2nccc(-c3c(-c4ccc(F)cc4)nn4cc(C(F)(F)F)ccc34)n2)CC1 [GW621581],%Inh,[1]; [21],1%
same,%Inh,[2],0%
same,%Inh,[3],0%
same,%Inh,[4],9%
same,%Inh,[5],83%
same,%Inh,[6],40%
same,%Inh,[7],0%
same,%Inh,[8],0%
same,%Inh,[9],26%
same,%Inh,[10],70%
same,%Inh,[11],97.1%
same,%Inh,[12],0%
same,%Inh,[13],0%
same,%Inh,[14],0%
same,%Inh,[15],9%
same,%Inh,[16],0%
same,%Inh,[17],19%
same,%Inh,[18],0%
same,%Inh,[19],21%
same,%Inh,[20],6%
Cc1cccc(Nc2nc(N[C@H]3CCNC3)ncc2C(N)=O)c1.Cl [GSK2197149],%Inh,[1]; 1 µM,75%
same,%Inh,[2],40%
same,%Inh,[3],66%
same,%Inh,[4],25%
same,%Inh,[5],0%
same,%Inh,[6],0%
same,%Inh,[7],2%
same,%Inh,[8],7%
same,%Inh,[9],0%
same,%Inh,[10],28%
same,%Inh,[11],0%
same,%Inh,[12],0%
same,%Inh,[13],7%
same,%Inh,[14],0%
same,%Inh,[15],47%
same,%Inh,[16],22%
same,%Inh,[17],33%
same,%Inh,[18],79%
same,%Inh,[19],34%
same,%Inh,[20],0%
COc1cccc(C2=C(Nc3ccc(Cl)c(C(=O)O)c3)C(=O)NC2=O)c1 [SB-390769],%Inh,[1]; [21],9%
same,%Inh,[2],11%
same,%Inh,[3],100%
same,%Inh,[4],16%
same,%Inh,[5],0%
same,%Inh,[6],15%
same,%Inh,[7],100%
same,%Inh,[8],5%
same,%Inh,[9],0%
same,%Inh,[10],0%
same,%Inh,[11],22%
same,%Inh,[12],0%
same,%Inh,[13],0%
same,%Inh,[14],0%
same,%Inh,[15],36%
same,%Inh,[16],6%
same,%Inh,[17],2%
same,%Inh,[18],99.4%
same,%Inh,[19],24%
same,%Inh,[20],12%
O=C(Nc1cccc(-c2nn3ccccc3c2-c2ccnc(Nc3cccc(F)c3)n2)c1)c1c(F)ccc(F)c1Cl [GSK357952],%Inh,[1]; [21],0%
same,%Inh,[2],26%
same,%Inh,[3],0%
same,%Inh,[4],25%
same,%Inh,[5],0%
same,%Inh,[6],1%
same,%Inh,[7],16%
same,%Inh,[8],13%
same,%Inh,[9],18%
same,%Inh,[10],16%
same,%Inh,[11],0%
same,%Inh,[12],0%
same,%Inh,[13],9%
same,%Inh,[14],0%
same,%Inh,[15],0%
same,%Inh,[16],20%
same,%Inh,[17],21%
same,%Inh,[18],2%
same,%Inh,[19],0%
same,%Inh,[20],1%

# Reference: publication PMC5540273 (PLoS ONE, 2017)
